Screening results as filed in PubChem BioAssay.
This is a sample that favours compounds with a hit; in the whole collection about 3.1% have one here.
uPA generation: cell surface uPA generation inhibition; cell surface uPA generation assay, qHTS; Potency, µM (highest dose often 38.3 µM), actives largely listed as inhibitors; 0.31% of 330,000 active; active = well fitted inhibition curve with a large enough effect; inconclusive = small, poorly fitted or top-dose-only effect; inactive = no such curve, though single readings can be large or run the other way; tested in mouse RAW 264.7 cells; also: nearly all actives have a fitted effect of over 55% in size
RGS4 inhibitor: human RGS4 inhibition. Transcreener GDP fluorescence polarization, RGS4-accelerated GTP hydrolysis. 0.039% of 390,000 active. AID 504845. Potency, µM (series often up to 114 µM), actives largely listed as inhibitors; active = well fitted inhibition curve with a large enough effect; inconclusive = small, poorly fitted or top-dose-only effect; inactive = no such curve, though single readings can be large or run the other way; also: nearly all actives have a fitted effect of over 75% in size
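MLSMR compounds (23 nl, pin-transferred) preincubated 10 min at room temperature with a 500nM (2x) first reagent, then RGS4 at 900nM (2x) plus Transcreener GDP mix added; fluorescence polarization (620/688 nm) read before and after 90 min at 30 °C.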
D3 ag: D3 dopamine receptor (human) agonism. D3R DiscoveRx beta-arrestin cells, luminescence, 90 min. P35462. max activation, %. 0.58% of 410,000 active. AID 652048; in the data active = max activation above about 30%
Target sequence (P35462 whole entry, looked up): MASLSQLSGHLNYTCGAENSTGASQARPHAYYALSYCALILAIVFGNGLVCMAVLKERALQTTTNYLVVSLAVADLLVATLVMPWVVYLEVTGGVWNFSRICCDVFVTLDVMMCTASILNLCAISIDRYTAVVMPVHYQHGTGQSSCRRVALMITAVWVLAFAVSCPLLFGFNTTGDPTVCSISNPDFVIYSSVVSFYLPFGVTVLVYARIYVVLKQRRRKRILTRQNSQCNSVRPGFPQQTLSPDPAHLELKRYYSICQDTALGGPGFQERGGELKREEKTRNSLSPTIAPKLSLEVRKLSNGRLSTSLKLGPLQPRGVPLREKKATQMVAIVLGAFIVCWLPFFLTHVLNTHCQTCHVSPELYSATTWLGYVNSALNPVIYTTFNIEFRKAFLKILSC
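Cells at 1500/well, incubated overnight, then treated with pinned compounds (dopamine as control) for 90 min at 37 degrees C. DiscoveRx reagent added for 30 - 60 minutes at room temperature; luminescence read.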
D3 antag: blocks the human D3 dopamine receptor; 2.5% of 360,000 active; max response, negative = inhibition, %; P35462; D3R cells, DiscoveRx beta-arrestin luminescence, antagonist mode; stronger effect = lower value; in the data active = max response below about -50%; inconclusive = no clear call, values can overlap the other calls
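Cells plated overnight at 1500 cells/well, then exposed to library compounds with dopamine controls for 90 minutes at 37 degrees C. DiscoveRx reagent added for 30–60 minutes at room temperature; luminescence read, quantitative HTS format.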
Of the large screens only hits and unclear results are named; the others gave an inactive call; ! = a repeat was not active.

CN1CCN(Cc2c(O)ccc3cc(-c4ccc(Cl)cc4)c(=O)oc23)CC1	none (no result: uPA generation, D3 antag)
COC(=O)c1cc(Cl)c(NC(=O)c2ccc(C(C)(C)C)cc2)cc1OC	D3 ag 70 (no result: uPA generation)
CCCCC(=O)N(Cc1ccc(-c2ccccc2-c2nn[nH]n2)cc1)[C@@H](C(=O)O)C(C)C	none (no result: uPA generation, RGS4 inhibitor, D3 antag)
CC(=O)Nc1cc(-c2ccc(F)cc2)cn2c(-c3ccc(F)cc3)cnc12	none (no result: uPA generation, RGS4 inhibitor)
C[C@@H](c1ncncc1F)C(O)(Cn1cncn1)c1ccc(F)cc1F (some centres not stated)	none (no result: uPA generation, RGS4 inhibitor, D3 antag)
CCN(CC)c1ccc2nc3ccc(N)cc3[n+](-c3ccccc3)c2c1	RGS4 inhibitor inconclusive, D3 antag -56
CC(C)(C)c1nc(CN2CCOCC2)cc(CN2CCOCC2)c1O	D3 antag -70
O=C(NCc1ccccc1)C1CCN(C(=O)c2cnn(-c3ccccc3)c2-n2cccc2)CC1	none (no result: uPA generation, D3 antag)
CN(CC(=O)Nc1cccc(C#N)c1)S(=O)(=O)c1cc2c(cc1Cl)NC(=O)CO2	none (no result: uPA generation, D3 antag)
Cc1cc(NC(=O)CCN2CCC(C)CC2)ccc1Br	D3 antag -106
CC1CCCCC1NC(=O)COc1ccc(-n2cnnn2)cc1 (configuration not stated)	none
CCNC(=S)NS(=O)(=O)c1ccccc1	D3 antag -58
O=[N+]([O-])c1cnc(Nc2ccccc2)nc1Nc1ccccc1	D3 antag -83
Cc1ccc(S(=O)(=O)C=CS(=O)(=O)c2ccc(C)cc2)cc1	D3 antag -99 (no result: uPA generation, RGS4 inhibitor)
CCOC(=O)c1c(NC(=O)COc2cccc(C(F)(F)F)c2)sc2c1CCC(C)C2 (configuration not stated)	RGS4 inhibitor inconclusive (no result: uPA generation, D3 antag)
Nc1nc2n(n1)C(c1cccs1)CC(c1ccccc1)N2 (configuration not stated)	D3 antag -64
CS(=O)(=O)c1sc(C#N)c2c1C(=O)CC(c1ccccc1)C2 (configuration not stated)	uPA generation 8.9µM, RGS4 inhibitor inconclusive, D3 antag -132
O=C(CN1CCCCC1)N1CCCc2ccccc21	D3 antag -82
CCc1nc2c(OCc3cc(Cl)cc(Cl)c3)cccn2c1N(C)C(=O)c1ccc(OC)cc1	D3 antag -62.9 (no result: uPA generation, RGS4 inhibitor)
O=C(c1cc2ccccc2o1)N1CCN(Cc2ccc3c(c2)OCO3)CC1	D3 antag -104
COc1ccc([N+](=O)[O-])cc1NC(=O)CCCOc1ccccc1	none
O=C(NCN1CCN(c2ccccc2F)CC1)c1ccccc1	D3 antag inconclusive
CCOC(=O)N1CCN(Cc2ccc(O)c3ncccc23)CC1	D3 antag inconclusive
CCOCc1cc(CN2CCN(c3ccccc3OC)CC2)c(O)c2ncccc12	none (no result: uPA generation, D3 antag)
Clc1ccc(COc2cccc(CNCc3ccncc3)c2)cc1	D3 ag 40
O=C1CCCC2=C1C(c1ccc(Br)cc1)c1c([nH]c(=S)[nH]c1=O)N2 (configuration not stated)	RGS4 inhibitor inconclusive, D3 antag -80
CS(=O)(=O)c1ccc(C(=O)OCc2nnc(-c3ccc(Cl)cc3)o2)cc1[N+](=O)[O-]	D3 antag -55
Cc1nc(S(=O)(=O)N2CCN(c3cccc(Cl)c3)CC2)cn1C	none (no result: uPA generation, D3 antag)
CCOc1ccc(NC(=O)Cn2c(=O)n(-c3ccccc3)c(=O)c3c4c(sc32)CCCC4)cc1	none (no result: uPA generation, D3 antag)
O=C(Nc1ccc(F)cc1)c1nc(S(=O)(=O)Cc2ccccc2)ncc1Cl	uPA generation inconclusive, RGS4 inhibitor inconclusive, D3 antag -110
O=C(C1CCN(S(=O)(=O)N2CCOCC2)CC1)N1CCc2ccccc21	none
COc1ccc(-c2ccc(-c3nc4ccc(C)cn4c3NC3CCCCC3)cc2OC)cc1	uPA generation inconclusive, D3 ag 55.4!
Cc1ccccc1CN1CC2=C(CCN(Cc3ccccc3)C2=O)N2CCN=C12	D3 antag -81 (no result: uPA generation, RGS4 inhibitor)
COc1ccc(NS(=O)(=O)c2ccc(NC(=S)NC(=O)c3ccc(Br)cc3)cc2)nn1	D3 antag -53
Cc1cc(C)c2c(=O)cc(C(=O)Nc3sc4c(c3C#N)CCCC4)oc2c1	none (no result: uPA generation, D3 antag)
CCCCCCCCCCCCN1[C@@H](CC(=O)OC)c2cc(F)ccc2S1(=O)=O	none
